Results from PubChem BioAssay.
Values joined by “and” are separate entries in the source; they are usually repeats but may differ in a detail not shown here. Equal values may be shown once.

test: probe aXIP binding to arrayed compounds – biochemical, NeuroSMM set, 635/667 nm fluorescence, primary screen (AID 1119); conditions: small-molecule microarray, higher = more signal, called active from +8 up or from −8 down;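 further: probe is the protein aXip251-270 applied at 1 µg/mL to compound-printed slides; binding of probe to printed compounds measured as 667 nm fluorescence plus signal to noise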

Composite Z-score, inactive:
C=CCN(C(=O)C(c1cccs1)N(C(=O)/C=C\C(=O)O)c1ccc(CCO)cc1)c1ccc(OC)cc1 (centres undefined) -0.16 and -0.902
CO[C@@H]1COC(=O)CC=C[C@H](C)COC(=O)[C@H](C)NC(=O)CC=C[C@H]1C 0.332
CCOC(=O)c1ccc(NC(=O)O[C@H]2[C@H](OC(=O)Nc3ccccc3)[C@@H](OC(=O)Nc3ccccc3)[C@@H](OC)O[C@@H]2CO)cc1 1.09 and 0.682
COC(=O)C1=C(C)N(Cc2ccccc2)C2=C(C(=O)c3ccccc3)[C@H](c3ccccc3)[C@@](O)(C(=O)OC)C(=O)N2[C@@H]1c1ccccc1 -0.174 and -0.441
C[C@@]1([C@@H](NC(=O)Cc2ccccc2)c2ccc(-c3ccccc3)cc2)C[C@H]1C1CCCCC1 1.18 and 0.111 and 0.428
CC(CO)N1C(=O)[C@@H]2C3C(=O)OCCC=C[C@H]3OC23C=CCN(CCN2CCOCC2)C(=O)[C@@H]13 (some centres undefined) 0.102 and -0.135
C=C[C@H](C)[C@H](O)c1ccc(O)c2ccccc12 0.0296 and -0.906
C=CCN(CCCC)C(=O)C(c1cccs1)N(C(=O)/C=C\C(=O)O)c1c(Cl)cccc1CO (centres undefined) -0.089 and 0.339
C#CCCCON=C1C[C@@H](O)[C@@H](O)[C@@H]2[C@@H]3C(=O)N(C4CCCCC4)C(=O)[C@@H]3CC[C@H]12 -0.393
